High-throughput results: PubChem BioAssay, National Center for Advancing Translational Sciences (NCATS)
DRD3 antagonist: antagonists of human D3 dopamine receptor; D3R cells, DiscoveRx beta-arrestin luminescence, antagonist mode; hits give low values; hit rate 2.5% among 360,000; max response, negative = inhibition, %; P35462; in the data active = max response below about -50%; inconclusive = no clear call, values can overlap the other calls
Target sequence (P35462 whole entry, looked up): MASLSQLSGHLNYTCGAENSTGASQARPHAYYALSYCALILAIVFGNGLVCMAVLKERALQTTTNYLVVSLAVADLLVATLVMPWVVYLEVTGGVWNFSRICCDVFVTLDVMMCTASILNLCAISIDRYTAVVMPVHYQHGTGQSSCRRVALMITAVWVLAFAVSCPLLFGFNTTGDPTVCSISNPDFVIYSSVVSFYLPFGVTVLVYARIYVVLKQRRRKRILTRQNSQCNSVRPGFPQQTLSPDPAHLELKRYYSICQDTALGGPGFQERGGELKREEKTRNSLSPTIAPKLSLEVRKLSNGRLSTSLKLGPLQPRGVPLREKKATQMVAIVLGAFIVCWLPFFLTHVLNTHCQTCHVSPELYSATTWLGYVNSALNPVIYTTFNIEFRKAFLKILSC
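Cells expressing the human receptor were seeded at 1500 cells/well, incubated overnight at 37 degrees C in 5% CO2, then exposed to library compounds with dopamine controls for 90 minutes at 37 degrees C before luminescent detection.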
TRPML1 blocker: human mucolipin-1 channel inhibition | Q9GZU1 | TRPML1-inducible cells, Ca2+ dye fluorescence, FDSS; hits give low values; inhibition of EC80 agonist-evoked calcium signal | activity change, negative = inhibition, % (no concentration beside the values) | hit rate 0.02% among 390,000; in the data active = activity change below about -50%; inconclusive = between about -30% and that limit;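 note: stimulus is agonist 54-4 at its EC80 concentration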
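Tet-induced TRPML1-DL cells loaded with Ca8 no-wash calcium dye were read kinetically on FDSS. Compound addition was followed by EC80 agonist 54-4 (4 uM final); inhibition was read over 110 s.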
TRPML1 agonist: agonists of human TRPML1 channel. AID 624414. TRPML1-expressing cells, Ca2+ dye fluorescence, FDSS. activation, % (test concentration not listed). hit rate 0.12% among 410,000; in the data active = activation above about 50%; inconclusive = mostly about 30% to 49%
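Calcium fluorescence on an FDSS kinetic reader gave the read-out. Tet-induced TRPML1-DL cells were plated overnight, dye-loaded (Ca8 with quencher, 45-90 min, room temperature, dark), then read 110 s after compound addition, and again 110 s after 4uM final 54-4 (EC80).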
DRD3 agonist: agonists of human D3 dopamine receptor | hit rate 0.58% among 410,000 | D3R DiscoveRx beta-arrestin cells, luminescence, 90 min | max activation, % | AID 652048; in the data active = max activation above about 30%
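Cells at 1500/well, incubated overnight, then treated with pinned compounds (dopamine as control) for 90 min at 37 degrees C. DiscoveRx reagent added for 30 - 60 minutes at room temperature; luminescence read.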
Hits are given with their value; i = inactive; ? = inconclusive; nt = no result shown; ! = not confirmed by another sample. A selection: hits, their analogues and other compounds. The true share with any hit is near 2.9%.

SMILES	DRD3 antagonist	TRPML1 blocker	TRPML1 agonist	DRD3 agonist
O=C(c1cc(-c2ccc3c(c2)OCO3)on1)N1CCN(c2ccccc2)CC1	i	i	i	53
CCN(CC)CCNC(=O)C1c2cc(OC)c(OC)cc2C(=O)N(C)C1c1cccs1 (configuration not stated)	-98	i	i	i
CCNC(=O)C1(C)CCN(C(=O)c2ccc3c(c2)CCO3)C1 (configuration not stated)	-51	nt	i	i
COc1ccc(/C(O)=C2/C(=O)C(=O)N(Cc3cccnc3)C2c2ccncc2)cc1F (configuration not stated)	-135.9	i	i	i
Cc1cc2nc3ccc(=[N+](C)C)cc-3sc2cc1N	-54	i	i	i
C/C(=N/Nc1ccnc2cc(Cl)ccc12)c1ccc(O)cc1	-54.1	i	i	i
O=c1c2c3c(sc2n(CCN2CCCC2)c(=O)n1Cc1ccco1)CCCCC3	-63.9	i	i	i
COc1ccccc1/C=C1\C=Cc2ccccc21	nt	nt	i	nt
CCCN(CCC)CCCNC(=O)C1CCN(c2nc3ccc(CC)cc3s2)CC1	nt	i	i	i
Cc1ccc2nc3sc(C(=O)Nc4ccc(F)cc4)cc3cc2c1	nt	i	i	i
Cc1ccc(-c2nnc(Nc3ccc4c(c3)OCO4)c3ccccc23)cc1S(N)(=O)=O	i	i	i	i
CCCCCCCCCCCC(=O)NC(C(=O)OCC)C(O)c1cccc([N+](=O)[O-])c1 (configuration not stated)	i	i	i	32.3
C=CCC(Nc1ccccc1)C12C=CC(O1)C(C(=O)OC)=C2C(=O)OC (configuration not stated)	-78	i	i	i
COc1ccc(OC)c(/C=C2/Sc3ccccc3C2=O)c1	i	i	54	i
CC(=O)C1=C(O)C(=O)N(Cc2cccnc2)C1c1ccc(Cl)cc1 (configuration not stated)	-50	i	i	35
CCCCOC(=O)C1C2C=C[C@]3(CN(CCCOC)C(=O)[C@H]13)O2 (some centres not stated)	-51	i	i	i
O=S(=O)(c1ccc(F)cc1)N(Cc1nc(-c2ccccc2)no1)C1CCCCC1	nt	i	i	i
CC(=O)NCCCN(Cc1ccc(Cl)c(Cl)c1)c1ccc(Br)cn1	nt	nt	i	nt
C[C@H](O)[C@@H]1CN2CCc3c([nH]c4ccccc34)[C@@H]2C[C@@H]1N(C)Cc1cc(Cl)cc(Cl)c1	i	i	69	i
Cc1cc(Cl)cc(C)c1OCCCCN1CCOCC1	-58	i	i	i
CC(C)(C)OC(=O)NCCCC[C@@H](C(=O)NCCCCCCCCCCC(=O)N1CCN(C(=O)OC(C)(C)C)CC1)n1cc(CCO)nn1	i	i	i	38
Cc1cc(C)c(NC(=O)CCn2c(=O)c3cccn3c3ccccc32)c(C)c1	nt	?	i	i
CCOC(=O)C1=C(C)NC(C)=C(C(=O)OC)C1c1cccc([N+](=O)[O-])c1 (configuration not stated)	i	i	i	i
COc1ccc(-c2noc3c2-c2nc(-c4ccc(Cl)cc4)sc2CC3)cc1	i	i	i	i
COC(=O)c1ccccc1NC(=O)Cn1cc(S(=O)(=O)Cc2ccccc2F)c2ccccc21	nt	i	i	i
SMILES	DRD3 antagonist	TRPML1 blocker	TRPML1 agonist	DRD3 agonist
N#Cc1c(NCCN)nc(NCc2ccccc2)c2c1CCN(Cc1ccccc1)C2	i	i	i	i
Cn1c(=NC(=O)CS(=O)(=O)c2ccccc2)sc2cc(F)ccc21	i	i	i	i
Cc1nnc(SCC(=O)NC2CCCCC2)n1N	i	i	i	i
CCC(=O)c1c[nH]c(C(=O)NCc2cccnc2)c1	i	i	i	i
CCc1ccc(CNC(=O)C2CCN(C(=O)c3ccc(-n4ccc5ccccc54)s3)CC2)cc1	nt	i	i	i
CCc1ccccc1NC(=O)C(=O)NCC(c1cccnc1)N1CCc2ccccc21 (configuration not stated)	nt	i	i	i
C(#Cc1ccccc1)CN1CCCCC1	?	i	i	i
Oc1ccccc1N=Nc1nc(-c2ccccc2)c(-c2ccccc2)[nH]1	-71.6	i	i	i
COC(=O)c1[nH]c2ccc(F)cc2c1NS(=O)(=O)c1ccc(F)c(C)c1	i	i	i	i
CC1Cc2cc(S(=O)(=O)CCC(=O)Nc3ccc(F)cc3Cl)ccc2N1C(=O)C1CC1 (configuration not stated)	nt	i	i	i
CCN(CC)CCOC(=O)/C=C/c1ccccc1	-63	i	i	i
O=C(/C=C/c1ccccc1)OCc1ccccc1	nt	nt	nt	i
CC(C)(C)n1ncc2c(=O)n(Cc3ccc(C#N)cc3)cnc21	nt	i	i	nt
COc1ccc(-c2[nH]ncc2/C=N/NC(=O)c2ccc(Br)cc2)c(OC)c1	-66	i	i	i
CC[C@]12c3[nH]c4ccccc4c3CCN1C(=O)C(CC(=O)NCCCN(C)C)C[C@@H]2C(=O)N1CCN(C(=O)C2CC2)CC1 (some centres not stated)	-59.2	i	i	i
Cc1ccccc1NC(=O)CN(C)S(=O)(=O)c1cccc2nsnc12	nt	i	i	i
CCc1ccc(S(=O)(=O)NCc2nc3cccnc3n2Cc2ccccc2Cl)cc1	nt	i	i	i
Cc1ccc(N=Cc2cc(Br)cc(Cl)c2O)cc1	-65	i	i	i
Cn1c(C(=O)NCCN2CCOCC2)cc2c(=O)n(C)c3ccccc3c21	i	i	i	i
COc1ccc(Cl)cc1-c1cc(C(=O)NCc2cccc(Cl)c2)[nH]n1	-71	nt	i	i
CC(=O)Nc1ccc2c(c1)Cc1cc(N3C(=O)C=CC3=O)ccc1-2	-64	i	i	i
CC(C)Cc1nn2c(=O)cc(COC(=O)c3ccc(NC(=O)C4CCCCC4)cc3)nc2s1	nt	i	i	i
Cc1oc(-c2ccc(Cl)cc2)nc1CN1CCCC(C(=O)NCc2ccco2)C1 (configuration not stated)	-73	i	i	i
Cc1ccc2oc(-c3ccccc3)c(C(=O)O)c(=O)c2c1	-53	i	i	i
CN(Cc1ccccc1)c1nc2c(S(=O)(=O)c3ccccc3)nnn2c2ccsc12	nt	i	i	i
SMILES	DRD3 antagonist	TRPML1 blocker	TRPML1 agonist	DRD3 agonist
COc1ccc(CNCC(O)COc2ccc3[nH]c(=O)ccc3c2)cc1OC (configuration not stated)	nt	nt	nt	i
CC(C)Oc1cc(F)ccc1-c1cc(C(=O)NCC2CCCCC2)[nH]n1	-83	nt	i	i
CO[C@H]1C=CO[C@@]2(C)Oc3c(C)c(O)c4c(O)c(c(C=NN5CCN(C)CC5)c(O)c4c3C2=O)NC(=O)C(C)=CC=C[C@H](C)[C@H](O)[C@@H](C)[C@@H](O)[C@@H](C)[C@H](OC(C)=O)[C@@H]1C	-76.3	i	i	i
CCN(CC)CCCNc1oc(-c2ccccc2[N+](=O)[O-])nc1C#N	-56	i	i	i
Cn1c(SCC(=O)NCCC2=CCCCC2)nnc1C(F)(F)F	-70	i	i	i
Cc1ccc(-c2nnc(SCC(=O)c3ccc(Cl)cc3)n2-c2ccccc2)cc1	nt	i	i	i
O=C(Nc1ccc2nc(-c3ccccc3)[nH]c2c1)c1cccs1	i	i	i	i
CN(C(=O)CSC1=Nc2ccccc2C2=NC(c3ccccc3)C(=O)N12)C1CCCCC1 (configuration not stated)	-55.2	i	i	i
Cc1nc(NC(=O)C(C)(C)C)sc1-c1nc(N)sc1-n1cc(-c2ccccc2)nn1	i	nt	i	i
CN1CCN(C(=O)c2ccccc2N(Cc2ccccc2)S(C)(=O)=O)CC1	?	i	i	i
CN(CCNC(=O)c1ccc(CS(=O)(=O)c2ccc(Br)cc2)o1)CCc1ccccc1	-55	i	i	i
CCCN(C(=O)Cn1ncc2c1-c1ccccc1OC2)c1cccc(C)c1	nt	i	i	i
